This passage reports growth inhibition results from PubChem BioAssay (NCI).

This assay in a line: NCI Yeast Anticancer Drug Screen. Data for the mlh1 strain (AID 171).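 Note: 0% = growth of vehicle-treated control cultures of the same strain.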 The note with it: S. cerevisiae mlh1 strain growth inhibition, stronger effect = higher value. As to the method:
Growth inhibition of yeast strains with defined genetic alterations is measured as a screen for potential anti-cancer activity. Selected strains with alterations in DNA damage repair or cell cycle control were exposed to compounds and growth inhibition was measured relative to vehicle treated controls. The strain used in this assay is mlh1

Compounds without any hit were thinned out: in the full panel of roughly 79,000, 15% have a hit. Values without a mark were called inactive. Calls of active or inactive are those of the source. Cut-off read from the data, not from the text of the source: active = growth inhibition above about 70%; inactive = the rest.

For the compound `O=[N+]([O-])c1cc([As](Br)c2ccc(O)c([N+](=O)[O-])c2)ccc1O`, the growth inhibition is, setting by setting: (at 1.2 µM) 31%; (at 3.7 µM) 75% (active); (at 11.0 µM) 99% (active); (at 33.0 µM) 100% (active); (at 100.0 µM) 100% (active).
On to `c1ccc2cc3n[se]nc3cc2c1`, for which the growth inhibition reads like this: (at 1.2 µM) 2%; (at 3.7 µM) 4%; (at 11.0 µM) 11%; (at 33.0 µM) 34%; (at 100.0 µM) 97% (active).
The like results for `CC1CN=C(Nc2ccccc2)S1` (stereo not given) were, in that order, -8%, -7%, -14%, -32% and -24%.
For `Cc1nc2ccccc2cc1C[N+]12CN3CN(CN(C3)C1)C2`, the growth inhibition runs as follows: (at 1.2 µM) -1%; (at 3.7 µM) 1%; (at 11.0 µM) -6%; (at 33.0 µM) 4%; (at 100.0 µM) 46%.
The like results for `O=Cc1ccc(C(F)(F)F)cc1.[C-]#[O+].[C-]#[O+].[C-]#[O+].[Cr]` were, in that order, -1%, -4%, 7%, 8% and 7%.
With `Oc1cccc2nc3ccccc3nc12`, the growth inhibition reads like this: (at 1.2 µM) -58%; (at 3.7 µM) -33%; (at 11.0 µM) -27%; (at 33.0 µM) 12%; (at 100.0 µM) 92% (active).
Taken in the same sequence, the figures for `Nc1nc(-c2ccccc2)c(-c2ccccc2)[se]1` were 0%, 2%, 0%, 6% and 17%.
The like results for `BrCC[N+]12CC[N+](CCBr)(CC1)C2` were, in that order, 12%, -2%, 42%, 88% (active) and 96% (active).
